According to PubChem BioAssay AID1159580 (chemical genetic matrix, 2015):
Values joined by “and” are separate entries in the source; they are usually repeats but may differ in a detail not shown here. Identical values can stand only once. In all, about 5,500 compounds went through this assay and about 2,000 (36%) were called active. Roughly 18% stayed inconclusive and do not appear here. Cut-off read from the data, not from the text of the source: active = normalized growth mostly below about 0.91 (no sharp cut-off); inconclusive = no clear call, values can overlap the other calls; inactive = mostly above about 0.92. This is one part of the list.

Test: chemical genetic growth profiling, strain panel (AID 1159580);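 note: tested at 20 µM; growth read once vehicle control cultures reached saturation at 30 °C; 1 = growth at the plate median or of vehicle wells; lower values mean less growth of the strain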
Settings: S. cerevisiae deletion strains, growth OD

Measured: normalized growth

NC(=O)NC(=O)Cc1ccccc1
inactive: locus YAL013W, strain DEP1, active compounds read low 1.03 | locus YAL021C, strain ccr4, active compounds read low 0.999 | locus YAL026C, strain drs2, active compounds read low 0.976 | locus YAL030W, strain snc1, active compounds read low 0.995 | locus YBL061C, strain skt5, active compounds read low 0.975 | locus YBR009C, strain hhf1, active compounds read low 1.04 | locus YBR021W, strain FUR4, active compounds read low 1.02 | locus YBR023C, strain chs3, active compounds read low 0.974 | locus YBR171W, strain sec66, active compounds read low 0.992 | locus YBR229C, strain ROT2, active compounds read low 0.995 | locus YBR231C, strain swc5, active compounds read low 1.01 | locus YBR279W, strain paf1, active compounds read low 0.979 | locus YCL011C, strain gbp2, active compounds read low 0.961 | locus YCL016C, strain dcc1, active compounds read low 0.96 | locus YCL029C, strain bik1, active compounds read low 0.997 | locus YCL069W, strain vba3, active compounds read low 1.01 | locus YCR088W, strain abp1, active compounds read low 0.993 | locus YDL005C, strain med2, active compounds read low 0.98 | locus YDL035C, strain GPR1, active compounds read low 1.02 | locus YDL040C, strain nat1, active compounds read low 0.991 | locus YDL074C, strain BRE1, active compounds read low 1.16 | locus YDL101C, strain DUN1, active compounds read low 1 | locus YDL134C, strain PPH21, active compounds read low 1 | locus YDL185W, strain tfp1, active compounds read low 0.992 | locus YDL192W, strain arf1, active compounds read low 0.991 | locus YDR001C, strain nth1, active compounds read low 0.98 | locus YDR069C, strain doa4, active compounds read low 0.99 | locus YDR101C, strain arx1, active compounds read low 0.994 | locus YDR137W, strain rgp1, active compounds read low 0.979 | locus YDR150W, strain NUM1, active compounds read low 1.01 | locus YDR159W, strain sac3, active compounds read low 0.997 | locus YDR162C, strain NBP2, active compounds read low 1.04 | locus YDR195W, strain ref2 0.994 | locus YDR297W, strain sur2, active compounds read low 0.996 | locus YDR318W, strain mcm21, active compounds read low 0.993 | locus YDR334W, strain swr1, active compounds read low 0.978 | locus YDR335W, strain msn5, active compounds read low 0.964 | locus YDR388W, active compounds read low 0.995 | locus YDR392W, strain spt3, active compounds read low 0.916 | locus YDR502C, strain sam2, active compounds read low 1.01 | locus YEL003W, strain gim4, active compounds read low 0.998 | locus YEL037C, strain rad23, active compounds read low 0.983 | locus YEL061C, strain CIN8 (second series), active compounds read low 0.976 | locus YEL061C, strain CIN8, active compounds read low 1.03 | locus YER015W, strain faa2, active compounds read low 0.99 | locus YER016W, strain bim1, active compounds read low 0.96 | locus YER110C, active compounds read low 0.998 | locus YER111C, strain swi4, active compounds read low 0.981 | locus YER155C, strain BEM2 (second series), active compounds read low 1.04 | locus YER155C, strain BEM2, active compounds read low 1 | locus YER167W, strain BCK2, active compounds read low 1 | locus YFR010W, strain ubp6, active compounds read low 1.01 | locus YGL078C, strain dbp3, active compounds read low 1 | locus YGL086W, strain mad1, active compounds read low 0.995 | locus YGL167C, strain pmr1, active compounds read low 1 | locus YGL173C, strain kem1, active compounds read low 1.04 | locus YGL227W, strain vid30, active compounds read low 1 | locus YGL240W, strain doc1, active compounds read low 1.04 | locus YGL248W, strain PDE1, active compounds read low 1 | locus YGL253W, strain hxk2, active compounds read low 0.955 | locus YGR078C, strain PAC10, active compounds read low 1.01 | locus YGR135W, strain pre9, active compounds read low 0.993 | locus YGR229C, strain SMI1, active compounds read low 1.13 | locus YGR252W, strain gcn5, active compounds read low 1.14 | locus YHR013C, strain ard1, active compounds read low 0.964 | locus YHR027C, strain rpn1, active compounds read low 0.999 | locus YHR030C, strain SLT2, active compounds read low 1 and 0.964 | locus YHR079C, strain IRE1 (second series), active compounds read low 1 | locus YHR079C, strain IRE1, active compounds read low 0.978 | locus YHR094C, strain hxt1, active compounds read low 1 | locus YHR129C, strain ARP1, active compounds read low 1 | locus YHR142W, strain chs7, active compounds read low 0.931 | locus YHR200W, strain rpn10, active compounds read low 0.991 | locus YIL066C, strain RNR3, active compounds read low 1.01 | locus YIL073C, strain SPO22, active compounds read low 0.979 | locus YIL125W, strain kgd1, active compounds read low 1 | locus YIR030C, strain dcg1, active compounds read low 0.995 | locus YJL092W, strain hpr5, active compounds read low 0.977 | locus YJL095W, strain BCK1 (second series), active compounds read low 0.967 | locus YJL095W, strain BCK1, active compounds read low 1.04 and 0.989 | locus YJL115W, strain asf1, active compounds read low 0.957 | locus YJL129C, strain trk1, active compounds read low 0.955 | locus YJL134W, strain LCB3, active compounds read low 1.01 | locus YJL154C, strain vps35, active compounds read low 0.984 | locus YJL164C, strain tpk1, active compounds read low 0.998 | locus YJL166W, strain qcr8, active compounds read low 1 | locus YJL168C, strain set2, active compounds read low 0.997 | locus YJL187C, strain SWE1 (second series), active compounds read low 0.995 | locus YJL187C, strain SWE1, active compounds read low 0.994 | locus YJR043C, strain POL32, active compounds read low 1.03 | locus YJR066W, strain TOR1, active compounds read low 0.931
